PubChem BioAssay (NCI)
Compounds without any hit were thinned out: in the full panel of roughly 79,000, 15% have a hit. The source made the active and inactive calls. No stated cut-off is given here; in the data, active means growth inhibition above about 70%; inactive means the rest.

Legend:
[1] = NCI Yeast Anticancer Drug Screen. Data for the rad52 strain (AID 147);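 further: 0% = growth of vehicle-treated control cultures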; details: S. cerevisiae rad52 mutant growth inhibition, hits give high values
How it was run: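 Growth of repair-deficient yeast cells was compared between compound-treated and vehicle-treated cultures to give percent inhibition.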

[2] = NCI Yeast Anticancer Drug Screen. Data for the wt1 strain (AID 149);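 further: 0% = growth of vehicle-treated wt1 cultures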; details: S. cerevisiae wt1 strain (SPY 50644) growth inhibition, hits give high values
How it was run: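 wt1 yeast, compound-treated; % growth inhibition vs vehicle control.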

[3] = NCI Yeast Anticancer Drug Screen. Data for the rad50EPP+ strain (AID 151);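 further: 0% = growth of vehicle-treated control cultures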; details: S. cerevisiae rad50 mutant strain, hits give high values
How it was run: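 Measured: growth inhibition of rad50EPP+ yeast. Reference: vehicle-treated controls. Screen uses strains with defined genetic alterations in DNA damage repair or cell cycle control.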

[4] = NCI Yeast Anticancer Drug Screen. Data for the mgt1 strain (AID 153); details: S. cerevisiae mgt1 mutant growth inhibition, hits give high values
How it was run: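 Compounds were applied to mgt1 mutant yeast, and growth was then compared against vehicle-treated control cultures to give percent inhibition.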

[5] = NCI Yeast Anticancer Drug Screen. Data for the rad50 strain (AID 155);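 further: 0% = growth of vehicle-only cultures of the same strain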; details: S. cerevisiae rad50 strain growth inhibition, hits give high values
How it was run: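 Genetically altered yeast (DNA repair pathway); compound treatment; growth inhibition vs vehicle ctrl.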

[6] = NCI Yeast Anticancer Drug Screen. Data for the mec2-1 strain (AID 157); details: S. cerevisiae mec2-1 strain, hits give high values
How it was run: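 Compounds were applied to mec2-1 yeast cells. Their growth was then compared with that of vehicle-treated cultures to give growth inhibition.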

[7] = NCI Yeast Anticancer Drug Screen. Data for the rad14 strain (AID 159);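 further: 0% = growth of vehicle-treated control cultures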; details: S. cerevisiae rad14 strain growth inhibition, hits give high values
How it was run: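 Test compounds were applied to a repair-deficient yeast strain. Its growth was then compared with that of cultures given vehicle alone, and inhibition was expressed relative to those controls.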

[8] = NCI Yeast Anticancer Drug Screen. Data for the sgs1 mgt1 strain (AID 161);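 further: 0% = growth of cultures given vehicle only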; details: S. cerevisiae sgs1 mgt1 strain, hits give high values
How it was run: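 Growth of a repair-deficient yeast mutant was monitored after compound treatment and expressed as inhibition relative to vehicle-treated cultures.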

[9] = NCI Yeast Anticancer Drug Screen. Data for the CLN2oe strain (AID 163);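 further: 0% = growth of vehicle-only control cultures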; details: S. cerevisiae CLN2oe strain, hits give high values
How it was run: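 Cells of an engineered yeast line with disturbed cell-cycle regulation are treated with compound. Inhibition of growth is then calculated relative to the vehicle-treated reference.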

[10] = NCI Yeast Anticancer Drug Screen. Data for the cln2 rad14 strain (AID 165);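 further: 0% = growth equal to vehicle treated cultures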; details: S. cerevisiae cln2 rad14 strain, hits give high values
How it was run: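 Strain: cln2 rad14 yeast, altered in cell cycle control and DNA damage repair. Read-out: growth inhibition vs vehicle.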

[11] = NCI Yeast Anticancer Drug Screen. Data for the bub3 strain (AID 167); details: S. cerevisiae bub3 mutant strain, hits give high values
How it was run: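 Yeast carrying a defined mutation is treated with each compound, and growth is compared with that of vehicle-exposed cells to give inhibition.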

[12] = NCI Yeast Anticancer Drug Screen. Data for the wt2 strain (AID 169);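 further: 0% = growth of vehicle-treated yeast cultures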; details: S. cerevisiae wt2 strain growth inhibition, hits give high values
How it was run: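 Growth of compound-treated yeast is measured and expressed as inhibition relative to vehicle-only controls.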

[13] = NCI Yeast Anticancer Drug Screen. Data for the mlh1 strain (AID 171);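 further: 0% = growth of vehicle-treated control cultures of the same strain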; details: S. cerevisiae mlh1 strain growth inhibition, hits give high values
How it was run: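 Test agents were incubated with yeast bearing a defined DNA damage repair or cell cycle control alteration; values are growth inhibition normalised to vehicle-treated cultures.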

[14] = NCI Yeast Anticancer Drug Screen. Data for the sgs1 strain (AID 173);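 further: 0% = growth of vehicle-only control cultures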; details: S. cerevisiae sgs1 mutant, hits give high values
How it was run: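 Strain with an altered DNA repair or cell cycle pathway exposed to compound. Growth then measured. Value = inhibition versus vehicle control.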

[15] = NCI Yeast Anticancer Drug Screen. Data for the mlh1 rad18 strain (AID 175); details: S. cerevisiae mlh1 rad18 strain growth inhibition, hits give high values
How it was run: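 A repair-deficient yeast strain is exposed to test compound, and growth is scored relative to vehicle-treated controls.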

[16] = NCI Yeast Anticancer Drug Screen. Data for the rad18 strain (AID 177); details: S. cerevisiae rad18 mutant growth inhibition, hits give high values
How it was run: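 DNA-repair-defective yeast; compound treatment; growth inhibition scored against vehicle.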

[17] = at 5.0 µM (retest, dose inferred, filed as 0.5)
[18] = at 50.0 µM (retest, dose inferred, filed as 5.0)

Measured: growth inhibition

C/C(=N\NC(N)=O)C(CN1CCOCC1)C(c1ccccc1)c1c(O)c2ccccc2oc1=O (stereo not drawn)
inactive: [1]; at 1.2 µM 1% | [1]; at 3.7 µM 2% | [1]; at 11.0 µM 0% | [1]; at 33.0 µM 1% | [1]; at 100.0 µM -1% | [2]; at 1.2 µM 6% | [2]; at 3.7 µM 1% | [2]; at 11.0 µM 1% | [2]; at 33.0 µM 0% | [2]; at 100.0 µM -1% | [3]; at 1.2 µM -2% | [3]; at 3.7 µM 4% | [3]; at 11.0 µM 1% | [3]; at 33.0 µM -1% | [3]; at 100.0 µM -10% | [4]; at 1.2 µM -2% | [4]; at 3.7 µM 2% | [4]; at 11.0 µM -3% | [4]; at 33.0 µM 0% | [4]; at 100.0 µM -24% | [5]; at 1.2 µM -1% | [5]; at 3.7 µM 6% | [5]; at 11.0 µM 9% | [5]; at 33.0 µM 5% | [5]; at 100.0 µM -6% | [6]; at 1.2 µM 4% | [6]; at 3.7 µM 6% | [6]; [17] 13% | [6]; at 11.0 µM 6% | [6]; at 33.0 µM 7% | [6]; [18] 13% | [6]; at 50.0 µM 53.6% | [6]; at 100.0 µM 4% | [7]; at 1.2 µM 7% | [7]; at 3.7 µM 8% | [7]; at 11.0 µM 2% | [7]; at 33.0 µM 2% | [7]; at 100.0 µM 3% | [9]; at 1.2 µM 4% | [9]; at 3.7 µM 3% | [9]; at 11.0 µM 4% | [9]; at 33.0 µM 4% | [9]; at 100.0 µM -2% | [10]; [17] -7% | [10]; [18] -7% | [10]; at 50.0 µM 59.9% | [11]; at 1.2 µM 4% | [11]; at 3.7 µM 1% | [11]; [17] -7% | [11]; at 11.0 µM 2% | [11]; at 33.0 µM 5% | [11]; [18] -7% | [11]; at 50.0 µM 68% | [11]; at 100.0 µM 1% | [12]; at 1.2 µM 2% | [12]; at 3.7 µM 0% | [12]; at 11.0 µM 0% | [12]; at 33.0 µM -2% | [12]; at 100.0 µM -4% | [13]; at 1.2 µM -2% | [13]; at 3.7 µM 1% | [13]; at 11.0 µM 0% | [13]; at 33.0 µM -3% | [13]; at 100.0 µM 1% | [14]; at 1.2 µM -2% | [14]; at 3.7 µM 3% | [14]; at 11.0 µM 1% | [14]; at 33.0 µM -1% | [14]; at 100.0 µM -5% | [15]; [17] 40% | [15]; [18] 40% | [15]; at 50.0 µM 63.2% | [16]; at 1.2 µM 2% | [16]; at 3.7 µM 0% | [16]; at 11.0 µM 6% | [16]; at 33.0 µM 1% | [16]; at 100.0 µM -7%
active: [5]; [17] 89% | [5]; [18] 89% | [5]; at 50.0 µM 70.2% | [8]; [17] 89% | [8]; [18] 89% | [8]; at 50.0 µM 78.2%
